Measurements from PubChem BioAssay (NCI).
Compounds without any hit were thinned out: in the full panel of roughly 83,000, 20% have a hit.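 Negative percent growth values reflect cell death: -40 means 40% of the cells present at the start died, and -100 means all died.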 Values without a mark were called inactive. Activity calls are given as the source filed them. Rule for the calls: active = growth percent below 10; inactive = the rest.

What was measured:
Test in all cases: NCI-60 one-dose screen, 48 h (100 = growth as untreated, 0 = no growth, -100 = all killed)
Settings in all cases: 10 µM unless noted
T-47D breast = test system: T-47D breast
BT-549 breast = test system: BT-549 breast
SW-620 colon = test system: SW-620 colon
MCF7 breast = test system: MCF7 breast
HCT-116 colon = test system: HCT-116 colon
HCC-2998 colon = test system: HCC-2998 colon
KM12 colon = test system: KM12 colon

Row | SMILES | growth (T-47D breast) | growth (BT-549 breast) | growth (SW-620 colon) | growth (MCF7 breast) | growth (HCT-116 colon) | growth (HCC-2998 colon) | growth (KM12 colon)
1 | CCCCCC(C)(O)C(C(=O)O)c1ccccc1 (configuration not stated) | 106% | 101% | 102% | 98.1% | 99.2% | 108% | 104%
2 | O=C1/C(=C/c2cccc([N+](=O)[O-])c2)COc2ccc(O)c(O)c21 | -16.8% (active) | -3.03% (active) | -31.4% (active) | 1.76% (active) | -74.8% (active) | -85.2% (active) | -45.7% (active)
3 | CCOc1ccccc1NC(=O)CCC(=O)OC | 88.7% | 106% | 104% | 90.4% | 97.5% | 99.5% | 100%
4 | N#Cc1c(-c2ccc(Cl)cc2)nc(NN=Cc2cccc(Cl)c2)nc1N1CCOCC1 | 76.6% | 93.6% | 53.3% | 85.9% | 70.8% | 105% | 84%
5 | CCN1CCN(CCOc2ccc(CNc3ccc4nc(CCC5CCCCC5)[nH]c4c3)cc2)CC1 | -8.02% (active) | 65.6% | 22.1% | 3.86% (active) | 17.9% | 4.19% (active) | 47.1%
6 | NS(=O)(=O)Oc1cccc(-c2nc3sccn3c2-c2ccccc2)c1 | 36.2% | 54% | 35.5% | 26.1% | 23.5% | 87.4% | 48.4%
7 | CCOC(=O)CC1CSC(N/N=C/c2ccc(O)cc2)=N1 (configuration not stated) | 93.2% | 100% | 98.1% | 91% | 81.1% | 97.4% | 100%
8 | COc1cc2c(c(OC)c1OC)CCC(c1cccc(C(=O)Nc3ccc([N+](=O)[O-])cc3)c1)O2 (configuration not stated) | 9.09% (active) | 27.4% | 77.7% | 45.9% | 40.4% | 68.3% | 57.7%
9 | O=C(CSc1nnc(-c2cc(-c3ccc(Cl)cc3)nc3ccccc23)n1-c1ccccc1)Nc1ccc(Cl)cc1 | 96.5% | 110% | 106% | 88.3% | 86.3% | 111% | 102%
10 | COc1ccc(S(=O)(=O)N(C)c2oc(-c3ccc(Cl)cc3)nc2C#N)cc1 | 74.5% | 74.7% | 43.3% | 52.5% | 72% | 76.2% | 56.6%
11 | CC/C(=C(/c1ccc(Cl)cc1)c1ccc(OCCN2CCCC2)cc1)c1ccccc1 | 47.6% | 77.8% | 11.8% | 23.1% | 29.7% | 97.6% | 37.1%
